Source: PubChem BioAssay (several laboratories)
PLK1 kinase inh = blocks human PLK1 kinase activity | P53350 | recombinant PLK1 kinase, TR-FRET peptide phosphorylation | inhibition, % at 10 µM | actives 0.53% (n = 97,000);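 active means inhibition of 50% or more in the single-concentration screen; inactive means inhibition below 50%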;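 further: 0% = DMSO max control and 100% = H-89 dihydrochloride min control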
Target sequence (P53350 whole entry, looked up): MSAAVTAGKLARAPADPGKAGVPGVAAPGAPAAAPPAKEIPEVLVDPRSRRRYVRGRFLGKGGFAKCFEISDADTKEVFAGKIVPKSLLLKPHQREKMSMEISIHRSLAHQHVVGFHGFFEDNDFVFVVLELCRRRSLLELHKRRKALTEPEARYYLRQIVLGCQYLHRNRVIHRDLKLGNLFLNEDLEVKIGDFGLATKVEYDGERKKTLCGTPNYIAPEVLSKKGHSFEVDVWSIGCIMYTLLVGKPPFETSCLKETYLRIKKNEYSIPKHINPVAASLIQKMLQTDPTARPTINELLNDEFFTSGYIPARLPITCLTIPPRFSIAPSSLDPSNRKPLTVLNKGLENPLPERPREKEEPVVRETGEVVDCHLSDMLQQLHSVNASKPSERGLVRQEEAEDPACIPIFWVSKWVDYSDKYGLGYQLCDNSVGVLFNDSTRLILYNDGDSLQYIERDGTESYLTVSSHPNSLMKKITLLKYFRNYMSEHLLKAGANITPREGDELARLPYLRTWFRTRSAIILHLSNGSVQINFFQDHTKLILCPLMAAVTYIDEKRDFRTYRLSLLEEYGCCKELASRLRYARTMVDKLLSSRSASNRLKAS
CYP2C9 inhib = blocks human cytochrome P450 2C9; P11712; CYP2C9 Supersomes, luciferin-H conversion, luminescence; inhibition, % at 5 µM; actives 20% (n = 96,000);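 active means blocking of liver enzyme CYP2C9 beyond about 50% at 5 µM, limit read from the data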
CYP2C19 inhib = human CYP2C19 inhibition | AID 778 | inhibition, % at 5 µM | CYP2C19 Supersomes, luciferin-H EGE luminescence, 30 min | P33261 | actives 21% (n = 96,000);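 active means CYP2C19 inhibition above a set limit at 5 µM in the primary screen, cut at about 50% in these data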;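 further: plate controls were negative control wells for no effect and 2.5 mM tranylcypromine positive control for full effect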
CYP2C9 act = activators of human CYP2C9 | P11712 | recombinant CYP2C9, luciferin-H conversion, luminescence; hits give high values; factor 1 = untreated enzyme, 0 = blocked | activation factor at 5 µM | actives 1.4% (n = 96,000);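 active means activation factor of 2 or more for CYP2C9 at a 5 µM dose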;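 further: 0 = sulfaphenazole-blocked wells and 1 = vehicle-only wells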
CYP2C19 activ = increases human CYP2C19 enzyme activity; P33261; recombinant CYP2C19, luciferin-H EGE luminescence; hits give high values; 0 = fully inhibited enzyme, 1 = untreated enzyme; activation factor at 5 µM; 96,000 tested, under 10 active; AID 1025;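 active means activation factor of at least 2 at 5 µM in the primary screen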;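 further: 0 = wells with 2.5 mM tranylcypromine and 1 = vehicle-only wells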
Plk1 PBD FP = inhibitors of human Plk1 polo box domain binding; Plk1 PBD phosphopeptide binding, fluorescence polarization; inhibition, %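 (tested at about 20 µM)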; actives 0.13% (n = 97,000); AID 693; in the data active means inhibition above about 34%, passing the limit was not always enough
* = called active by the depositor; nt = not tested or not shown. Rows were chosen to be rich in hits. Some 28% of all compounds tested hit in one or more screens of this group.

SMILES	PLK1 kinase inh	CYP2C9 inhib	CYP2C19 inhib	CYP2C9 act	CYP2C19 activ	Plk1 PBD FP
O=C(CSc1ccc(Cl)cc1)Nn1cnnc1	-9	82*	87*	0.2	0.1	-13
O=C(Nc1cccc(Cl)c1N1CCCC1)c1cc2ccccc2o1	-13	64*	25	0.4	0.8	-1
CCOC(=O)c1cnc(=O)[nH]c1C	nt	-3	-9	1	1.1	nt
Fc1ccccc1Cn1nnc2c(-n3ccnc3)ncnc21	nt	91*	99*	0.1	0	nt
CCOc1ccc(N2C(=O)c3ccccc3C2=O)cc1	0	-33	4	1.3	1	3
Cc1ccc(-c2nc(-c3cccnc3)no2)cc1	-13	-2	76*	1	0.2	2
CO/N=C(/CNC(=O)c1cccc(Cl)c1)c1ccc(Cl)cc1	-11	68*	92*	0.3	0.1	4
Cc1cc(/C=N/n2cnnc2)c(C)n1-c1ccc(C(=O)O)cc1	-20	7	-2	0.9	1	-9
CCOc1ccc(CN2CCNC(=O)C2CC(=O)OC)cc1 (stereo not given)	-8	-12	-15	1.1	1.2	19
COc1ccc(C2C(C#N)=C(N)Oc3cc(C)n(Cc4ccncc4)c(=O)c32)cc1 (stereo not given)	-5	72*	62*	0.3	0.4	7
CCOCC(=O)Nc1c(C(=O)OCC)oc2ccccc12	-14	8	-6	0.9	1.1	10
COC(=O)c1ccc(OCC(=O)c2ccccc2OC)cc1	-1	45	90*	0.6	0.1	-2
Cn1c(=O)c(=O)n(C)c2cc(S(=O)(=O)Nc3ccc(OC(F)(F)F)cc3)ccc21	0	91*	82*	0.1	0.2	-8
CCN(CCCNC(=O)CCCn1c(=O)[nH]c2ccccc2c1=O)c1cccc(C)c1	0	62*	48	0.4	0.5	-4
CCC(C)(C(=O)NC1CCCCC1)N(C(=O)c1cnccn1)c1c(C)n(C)n(-c2ccccc2)c1=O (stereo not given)	0	0	-2	1	1	0
Brc1cccc(-c2nnco2)c1	-7	-20	10	1.2	0.9	-30
COc1ccc(CCNC(=O)C2CCCN2C(=O)Nc2cccc(C(C)=O)c2)cc1OC (stereo not given)	-14	-13	-2	1.1	1	-7
CCOC(=O)CSc1nc(C)c(C(=O)OCC)s1	-7	65*	38	0.3	0.6	-25
O=C1CC(c2ccco2)CC2=C1C(c1ccccc1)n1nc(C(F)(F)F)nc1N2 (stereo not given)	-6	62*	30	0.4	0.7	6
COc1ccc(Cc2nc(-c3cccs3)no2)cc1OC	-3	65*	78*	0.3	0.2	31
Cc1onc(-c2ccccc2Cl)c1-c1nc(-c2ccccn2)no1	-5	97*	32	0	0.7	5
O=C(CSc1nnnn1C1CCCCC1)Nc1cccc(NC(=O)c2ccco2)c1	nt	77*	69*	0.2	0.3	nt
CCOc1ccc(NC(=O)Cn2nc(-c3ccccc3Cl)n(CC)c2=S)cc1	-8	68*	62*	0.3	0.4	27
Cn1c(=O)oc2cc(S(=O)(=O)N3CCCc4ccccc43)ccc21	-23	-20	29	1.2	0.7	15
COc1ccc2c(C(=O)CN3CCC(C)CC3)c[nH]c2c1	-5	14	14	0.9	0.9	-1
SMILES	PLK1 kinase inh	CYP2C9 inhib	CYP2C19 inhib	CYP2C9 act	CYP2C19 activ	Plk1 PBD FP
O=C(NC(=S)Nc1ccc(N2CCCCC2)cc1)c1cccs1	-7	-3	-4	1	1	37
Nc1nc2ccc(S(=O)(=O)c3ccc4nc(N)sc4c3)cc2s1	-9	29	49	0.7	0.5	6
Cc1ccc(Oc2ccc(NC(=O)c3ccco3)cc2)cc1	nt	59*	56*	0.4	0.4	nt
O=c1nc(-c2ccccc2)cn[nH]1	8	-14	-12	1.1	1.1	6
O=C1CCSc2ccc(Cl)cc2N1Cc1cccc(Cl)c1	-9	14	64*	0.9	0.4	17
COc1ccc(OCCC(=O)N2CCCCC2)cc1	-9	14	85*	0.9	0.1	3
COc1ccc(OC)c(NC(=O)C23CC4CC(C2)CC(n2cnc(Br)n2)(C4)C3)c1	-17	-159	72*	2.6*	0.3	7
S=C(Nc1cccc2ccccc12)NN1CCOCC1	-8	81*	75*	0.2	0.2	23
Cc1cc(Cl)ccc1OCCCC(=O)Nc1cccnc1	10	41	50*	0.6	0.5	7
CN(C)c1ccnc(Oc2ccc(C(C)(C)C)cc2)c1C#N	-7	-7	4	1.1	1	-28
CCc1cccc(NC(=O)C2CCCC2)c1	-10	6	24	0.9	0.8	1
Cc1cc(S(=O)(=O)NCCc2ccccc2)c(C)s1	-1	47	32	0.5	0.7	6
COc1ccccc1NC(=O)CN(C)S(=O)(=O)c1cc(C)ccc1OC	-7	63*	94*	0.4	0.1	-3
Cc1ccccc1C(=O)c1cccn1CC(=O)NCc1ccc2c(c1)OCO2	-15	74*	62*	0.3	0.4	4
COc1ccc(-c2[nH]ncc2-c2ccc3c(c2)OCCO3)c(O)c1	nt	66*	61*	0.3	0.4	nt
CCOC(=O)c1cc(C(=O)OCC)c2cc(Br)ccc2n1	-12	64*	47	0.4	0.5	-24
Cc1cc(C)nc(SCSc2nc(C)cc(C)n2)n1	nt	14	28	0.9	0.7	nt
COc1ccc(-c2nnc(SCC(=O)/C(C#N)=C(\C)N)o2)cc1	-11	41	26	0.6	0.7	0
Clc1ccc(-c2nc3ccccc3n2OCc2ccccc2)cc1	-1	-5	-3	1.1	1	-23
CC(C)CN1C(=O)c2ccc(C(=O)Nc3ccncc3)cc2C1=O	nt	97*	98*	0	0	nt
COc1cc(CN2CCN(c3cccc(Cl)c3)CC2)cc(OC)c1OC	0	nt	nt	nt	nt	-6
